Bioassay records deposited in PubChem by several laboratories.
In the library only some 3.6% were active in any assay of this set; here they are far more common.
BoNT-A LC inh2: inhibitors of Botulinum neurotoxin A light chain protease; multiplex microsphere protease substrate cleavage, flow cytometry; inhibition, % at 10 µM; hit rate 0.17% among 360,000
Anthrax LF inh2: anthrax lethal factor protease inhibition; P15917; multiplex microsphere protease cleavage assay, LF; inhibition, % at 10 µM; hit rate 0.12% among 360,000
Target sequence (P15917 whole entry, looked up): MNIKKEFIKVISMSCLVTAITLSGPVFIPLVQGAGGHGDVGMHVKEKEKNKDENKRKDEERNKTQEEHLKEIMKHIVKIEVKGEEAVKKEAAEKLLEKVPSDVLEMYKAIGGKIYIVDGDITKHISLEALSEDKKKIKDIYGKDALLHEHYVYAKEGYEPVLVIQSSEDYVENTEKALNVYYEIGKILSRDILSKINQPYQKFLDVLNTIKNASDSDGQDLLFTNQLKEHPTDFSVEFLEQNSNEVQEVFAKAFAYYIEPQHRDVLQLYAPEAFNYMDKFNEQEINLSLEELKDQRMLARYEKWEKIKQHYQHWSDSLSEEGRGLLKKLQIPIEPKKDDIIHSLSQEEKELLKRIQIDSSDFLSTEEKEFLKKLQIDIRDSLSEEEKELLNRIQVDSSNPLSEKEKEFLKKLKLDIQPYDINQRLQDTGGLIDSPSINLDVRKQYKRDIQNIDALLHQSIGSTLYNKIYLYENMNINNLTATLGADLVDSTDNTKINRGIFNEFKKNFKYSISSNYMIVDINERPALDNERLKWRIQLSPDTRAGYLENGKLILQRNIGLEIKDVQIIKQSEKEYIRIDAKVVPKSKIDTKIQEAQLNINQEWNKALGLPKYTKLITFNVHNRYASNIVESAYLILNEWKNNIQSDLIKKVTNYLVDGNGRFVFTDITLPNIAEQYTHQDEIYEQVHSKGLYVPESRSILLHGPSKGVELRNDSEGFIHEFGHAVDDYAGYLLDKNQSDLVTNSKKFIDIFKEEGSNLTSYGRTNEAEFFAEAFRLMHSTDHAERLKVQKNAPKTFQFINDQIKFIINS
BJeLR viability: BJeLR cell viability loss; BJeLR (HRASV12) viability, CellTiter-Glo ATP luminescence, 48 h; inhibition, % (test concentration not listed); hit rate 0.17% among 300,000; in the data active = inhibition above about 50%; inconclusive = no clear call, values can overlap the other calls
BoNT F protease: BoNT F light chain protease inhibition | Multiplex microsphere protease cleavage assay, flow cytometry | inhibition, % at 10 µM | hit rate 0.22% among 360,000 | AID 588497; in the data active = inhibition above about 35%, passing the limit was not always enough; inconclusive = no clear call, values can overlap the other calls
Autofluor counter: compound fluorescence in toxin protease inhibitor counterscreen; compound autofluorescence counterscreen, microsphere flow cytometry; stronger effect = higher value; fluorescence intensity (test concentration not listed); hit rate 3.1% among 360,000; AID 624483; in the data active = fluorescence intensity above about 16000; inconclusive = no clear call, values can overlap the other calls
3CLpro inhibitor: SARS-CoV 3CLpro protease inhibition; hit rate 0.14% among 290,000; inhibition, % at 6 µM; recombinant SARS-CoV 3CLpro, quenched FRET peptide cleavage; P0C6X7; in the data active = inhibition above about 12%
Large screens that a line does not name were inactive. Rule as the data show it, unless noted: active = inhibition above about 30%; inconclusive = no clear call, values can overlap the other calls; inactive = below that.

Cc1oc2c(C)c(O)ccc2c(=O)c1-c1ccc2ccccc2n1	Autofluor counter 19935
COc1cccc(OC)c1C(=O)NC(C)C12CC3CC(CC(C3)C1)C2 (configuration not stated)	BoNT F protease 35
CC1(C)OC(=O)C(=CNc2ccccc2)C(=O)O1	Autofluor counter 18882
CCN(CC)CCCCOc1ccccc1OC	Autofluor counter 20460
COC(=O)c1ccc(OCC(=O)c2ccccc2OC)cc1	BoNT-A LC inh2 inconclusive, Autofluor counter 20757
COc1ccc(OCc2cccc(C(=O)O)c2)cc1	Autofluor counter inconclusive (no result: 3CLpro inhibitor)
CC(C)(C)C(=O)Nc1ccc(C(=O)Nc2cccnc2)cc1	Autofluor counter 23774
Cc1ccc(C2(COC(=O)C(C)C)CO2)c(OC(=O)C(C)C)c1 (configuration not stated)	none (no result: 3CLpro inhibitor)
CC(NC(=O)OC(C)(C)C)C(=O)Oc1ccc2ccc(=O)oc2c1 (configuration not stated)	none (no result: BJeLR viability)
Cc1cccc(S(=O)(=O)c2c(N)n(/N=C/c3ccccc3)c3nc4ccccc4nc23)c1	Autofluor counter 16348
COc1ccccc1NS(=O)(=O)c1cc(C(=O)NCc2ccco2)ccc1C	Autofluor counter 17992
COc1cccc(/C=C/C(=O)N2CCN(c3n[nH]c(=O)[nH]c3=O)CC2)c1OC	none
Cn1cc(-c2nnnn2-c2ccc(Cl)cc2)c(C(F)(F)F)n1	Autofluor counter 23367
Cc1cccc(NC(=O)NCC(F)(F)F)n1	BoNT-A LC inh2 inconclusive, Autofluor counter 19660
COc1ccc2c(c1)N(C(=O)CSc1n[nH]c(C)n1)C(C)(C)C=C2C	none
COCCn1cc(C(=S)N2CCOCC2)c2ccccc21	Autofluor counter 22910
Cc1c(C(=O)NCc2cccs2)oc2ccccc12	Autofluor counter 23183
C=CCN1C=CC(=C/C=C(/C#N)C(=O)OCC)C=C1	none
CCCCCCSc1nsc(NC(C)=O)n1	none
COc1ccc(-c2ccc(C(=O)Nc3ccc(OC)nc3)c3occc23)c(C)c1	none (no result: BJeLR viability, 3CLpro inhibitor)
COCCNC(=O)CN1CCN(Cc2cccc(Cl)c2)C1=O	none
CCN(CC)CCN1C(=O)/C(=C\c2ccc(Cl)c([N+](=O)[O-])c2)SC1=Nc1ccc(OC)cc1	BJeLR viability 88
CNC(=S)N1N=C(c2ccc(Br)cc2)CC1c1ccc(N(C)C)cc1 (configuration not stated)	none
CCN1CCN(C(c2cc3cc4c(cc3[nH]c2=O)OCO4)c2nnnn2C(C)(C)CC)CC1 (configuration not stated)	Autofluor counter 20945
CCC(=O)Nc1cc(SCCO)cc([N+](=O)[O-])c1	Autofluor counter 16916
CCOC(=O)/C=C1\Nc2ccccc2OC1=O	none
CCc1ccc(OC(=O)CN2C(=O)c3ccccc3C2=O)cc1	none
CCc1cccc(OCC(=O)Nc2ccc(S(=O)(=O)N3CCCC3)cc2)c1	none
C=CCn1c(=NC(=O)c2cc(-c3cccs3)nc3ccccc23)sc2cc(S(N)(=O)=O)ccc21	none
Cc1onc(-c2ccccc2Cl)c1C(=O)O/N=C(\N)c1cccc([N+](=O)[O-])c1	none (no result: BJeLR viability, 3CLpro inhibitor)
CCOc1ccc(NS(=O)(=O)N(C)C)cc1	none
CCc1ccc(NC(=S)N(CCOC)C2CCN(C(C)=O)CC2)cc1	BoNT F protease 40
CCCC(Oc1ccc(Br)cc1)c1nc2c3cc(OC)c(OC)cc3nc(=S)n2[nH]1 (configuration not stated)	none
CCCn1c(N)c(N(CCOC)C(=O)c2cc(C)cc(C)c2)c(=O)[nH]c1=O	none
O=S(=O)(Cc1ccc(Cl)cc1)N1CCN(Cc2ccccc2)CC1	none (no result: BJeLR viability)
COC(=O)c1ccc(NC(=O)c2ccccc2C(=O)Nc2ccc(C(=O)OC)cc2)cc1	none (no result: 3CLpro inhibitor)
COc1ccccc1Cc1noc(COc2cccc(C)c2C)n1	Autofluor counter 16962
CCCCN(c1ccccc1)S(=O)(=O)c1cccc(C(=O)O)c1	none
Cc1ccc(C23CC4CC(CC(NC(=O)NC(C)(C)CO)(C4)C2)C3)cc1	Autofluor counter 22797
CCCNC(=O)CS(=O)Cc1nc(-c2ccccc2C)oc1C (configuration not stated)	none
Brc1ccc(-c2nnc(-c3cccnc3)o2)cc1	BoNT F protease inconclusive (no result: 3CLpro inhibitor)
CCN(CC)S(=O)(=O)c1ccc(N2CCOCC2)c(NC(=O)CC23CC4CC(CC(Br)(C4)C2)C3)c1	none
O=C(Oc1coc(CSc2nnc(NC(=O)C3CC3)s2)cc1=O)c1ccccc1	BoNT-A LC inh2 62.8
Cc1[nH]c(=O)c(C#N)c2c1CSC(C)(C)C2	none
CC(=O)c1ccc(NC(=O)N2CCc3ccccc3C2)cc1	BJeLR viability 105
CC(=O)Nc1nc(-c2ccc(Cl)cc2)nc(C)c1C(C)=O	BoNT F protease 35.4
CCOC(=O)CCCCC(=O)c1[nH]c(=O)[nH]c1C[n+]1ccccc1	none (no result: BoNT-A LC inh2, Anthrax LF inh2, BoNT F protease, Autofluor counter)
COc1cccc(C(=O)/C=C/Nc2cc(C)ccc2O)c1	Autofluor counter 23605
NC(=O)C1(N2CCCCC2)CCN(CC(=O)Nc2cc(Cl)ccc2Cl)CC1	Autofluor counter 24349
COc1cc(C(=O)N(C)CCOc2ccccc2)ccc1OCC(=O)Nc1cccc(C(F)(F)F)c1	none (no result: 3CLpro inhibitor)
Cc1nc2cc(NS(=O)(=O)c3cccc4cccnc34)ccc2s1	none
CCOCCCNc1ncnc2c1[nH]c1ccccc12	none
Cc1cc(/C=C2/SC(=S)N(c3cccc(C(F)(F)F)c3)C2=O)c(C)n1-c1cccnc1	BoNT-A LC inh2 53, Anthrax LF inh2 46, BoNT F protease 84
S=C1SCN(Cc2cccnc2)CN1Cc1ccccc1	none
COc1cc(CC(=O)N2CCN(S(=O)(=O)c3ccc(C(C)C)cc3)CC2)cc(OC)c1OC	none (no result: BJeLR viability, 3CLpro inhibitor)
COc1ccc(C(=O)CSc2nnc(CCc3ccccc3)n2-c2ccccc2)cc1	Autofluor counter 24111
COc1ccccc1/C=C1\SC(=O)N(CCC(=O)NCCCn2ccnc2)C1=O	BJeLR viability 83
C=CCn1c(CCNC(=O)c2cccs2)nnc1SCC(=O)c1ccc(Br)cc1	Autofluor counter 20927
CC(C)Cn1nnc2c(=O)oc3ccccc3c21	BoNT-A LC inh2 inconclusive, Autofluor counter 24285
O=c1ncn(-c2ccc(F)cc2)c2ncccc12	BoNT-A LC inh2 inconclusive, Autofluor counter 20412
Cc1ccc(Cc2nc(-c3cccnc3)no2)cc1	none
CNC(=O)c1nc(C)n(-c2cc(Cl)cc(Cl)c2)n1	none
COc1cc(NC(=O)C2CCCN(c3ncccn3)C2)cc(OC)c1 (configuration not stated)	none
C(=N\n1cnnc1)/c1ccc2ncccc2c1	BoNT-A LC inh2 inconclusive, Autofluor counter 20485
